Each structure is given as a SMILES string. Calls of active or inactive are those of the source. Rule for the calls: active = hit-call score of the fitted dose curve at least 0.9, where 1 is the maximum; inactive = score below 0.9.

This note sets out measurements from PubChem BioAssay (EPA / NIEHS).

A short description of the experiment: ATG_AP_1_CIS: Attagene CIS-FACTORIAL HepG2 Assay for human Activator Protein 1 (AP-1) (AID 2282931). The following applies: HepG2 Attagene cis-factorial AP-1 reporter mRNA; actives raise or lower the signal. The method, then: ATG_CIS is a cell-based, multiplexed-readout assay that uses HepG2, a human liver cell line, with measurements taken at 24 hours after chemical dosing in a 24-well plate.ATG_AP_1_CIS is one of 52 assay component(s) measured or calculated from the ATG_CIS assay. It is designed to make measurements of mRNA induction, a form of inducible reporter, as detected with fluorescence intensity signals by Reverse transcription polymerase chain reaction (RT-PCR) and Capillary electrophoresis technology.Data from the assay component ATG_AP_1_CIS was analyzed into 1 assay endpoint. This assay endpoint, ATG_AP_1_CIS, was analyzed with bidirectional fitting relative to DMSO as the negative control and baseline of activity. Using a type of inducible reporter, measures of mRNA for gain or loss-of-signal activity can be used to understand the reporter gene at the transcription factor-level as they relate to the gene FOS and JUN. Furthermore, this assay endpoint can be referred to as a primary readout, because this assay has produced multiple assay endpoints where this one serves a reporter gene function. To generalize the intended target to other relatable targets, this assay endpoint is annotated to the dna binding intended target family, where the subfamily is basic leucine zipper.
Human liver HepG2 cells are transiently transfected with multiple reporter transcription units (MRTUs) in 6-well plates using FuGene 6 reagent (Roche; 3 ml FuGene/1 mg DNA). The MRTU constructs are regulated by a cis-regulating element (promoter). […] A major difference between the CIS and TRANS system is that in CIS activities of endogenous TFs are measured, whereas the TRANS assay evaluates changes in activities of exogenous, chimeric NR-Gal4 proteins. […] At the end of 24 hour incubation, total RNA was isolated using TriZol reagent (Invitrogen). The isolated RNA is then reverse-transcribed using oligo(dT) primer and Mo-MLV reverse transcriptase (Invitrogen) with DNAse I (Ambion) treatment for 30 min. The one-tenth of the produced cDNA was amplified by PCR using Taq DNA polymerase (Invitrogen) and two reporter sequence-specific primers. The PCR products were fluorescently labeled by primer extension with 6-arboxyfluorescein (6-FAM) 5'-labeled reporter sequence-specific primer (2 min at 95 C, 20 s at 68 C and 10 min at 72 C) and these products were digested with 5U of HpaI (New England Biolabs) for 2h at 37 C. The fragments were purified using Qiaquick PCR columns (Qiagen), analyzed on an ABI 3130xL genetic analyzer (Applied Biosystems) with peak positions identified by using a set of X-rhodamine (ROX)-labeled MapMarker1000 molecular weight standards (BioVentures). The raw capillary electrophoresis data was processed using Attagraph software (Attagene).
Turning to `C=C(C)C(=O)OCCOC(=O)C(=C)C`, the molecule was classed as inactive.

With `CC/C=C\CCOC(=O)c1ccccc1O`, the molecule was classed as inactive.

Take `Cc1ccc([N+](=O)[O-])cc1N`: the molecule was classed as inactive.

The AC50 is the midpoint of the concentration-response curve, whichever way the signal moves. In the case of `CCCCCCCCCCCC(C)=O`, the AC50 was 72.7 µM (active).

On to `COc1cc(C)ccc1O`, for which the call was inactive.

`O=C(Nc1ccccc1)c1cc(Cl)ccc1O`: the AC50 was 2.84 µM (active).

As to `CC1=CP(=O)(c2ccccc2)CC1` (stereo not given), the molecule was classed as inactive.

For `COC(OC)(C(=O)c1ccccc1)c1ccccc1`, the outcome was inactive.

On to `CC(Cl)COP(=O)(OCC(C)Cl)OCC(C)Cl` (stereo not given), for which the call was inactive.

Take `CCCCCCCCCC[N+](C)(CCCCCCCCCC)CCC[Si](OC)(OC)OC`: the result was inactive.

For `CC1(C)CC(O)CC(C)(C)N1[O]`, the AC50 is 26.6 µM (active).

With `Cc1ccc2c(c1)CCCN2`, the outcome was inactive.

`CCCCOC(=O)CCC(C)=O`: the molecule was classed as inactive.

`O=C(O)CC(C(=O)O)S(=O)(=O)O` (stereo not given): the result was inactive.

On to `CCC(C)C(=O)OC` (stereo not given), for which the molecule was classed as inactive.

With `CC(C)CCOCc1ccccc1`, the call was inactive.

As for `CC(C)(O)Cc1ccccc1`, the molecule was called inactive.

As for `OCCCc1ccccc1`, the outcome was inactive.

`CC(C)=NNC(N)=S`: the molecule was classed as inactive.

For the molecule `CN(C)Cc1cc(CN(C)C)c(O)c(CN(C)C)c1`, the outcome was inactive.

Regarding `CCCCCCCCCCCCCc1ccccc1`, the molecule was classed as inactive.

As for `C[Si](C)(C)N[Si](C)(C)C`, the call was inactive.

Turning to `O=c1c(O)c(-c2ccc(O)cc2O)oc2cc(O)cc(O)c12`, the call was inactive.

With `COC(=O)c1ccccc1C`, the molecule was classed as inactive.

For the molecule `CC1CCC(=O)C1=O` (stereo not given), the outcome was inactive.

Consider `Nc1ccc(C(=O)OCCCOC(=O)c2ccc(N)cc2)cc1`, for which the molecule was classed as inactive.

`CC(C)c1cc(C(C)C)cc(C(C)C)c1`: the AC50 is 125 µM (active).

For the molecule `CC1OC(=O)C(C)OC1=O` (stereo not given), the molecule was classed as inactive.

In the case of `Oc1ccc(/C=C/c2cc(O)cc(O)c2)cc1`, the molecule was classed as inactive.

For `CCCCOCCOCCOC(C)=O`, the call was inactive.

Regarding `Oc1ccccc1Cc1ccccc1O`, the molecule was classed as inactive.

For the molecule `CC(=O)OC1CCCCC1`, the molecule was classed as inactive.

Regarding `CCOC(=O)c1ccccc1C`, the result was inactive.

On to `CCCCNS(=O)(=O)c1ccc(C)cc1`, for which the call was inactive.

`NC(=O)Nc1ccccc1`: the molecule was called inactive.

As for `CC1CC(=O)CC(C)(C)C1` (stereo not given), the molecule was classed as inactive.

For `CC(C)=CCl`, the outcome was inactive.

With `CCC(C)C(=O)OCCc1ccccc1` (stereo not given), the molecule was called inactive.

`C=CC(=O)NCOCCCC`: the outcome was inactive.

Consider `CC1=CC(C)C(C=O)CC1` (stereo not given), for which the molecule was called inactive.
